Most compounds without a hit are left out; they make up all but 11% or so of the library.
Pf growth 96h: P. falciparum growth inhibition at 96 hours. P. falciparum luciferase reporter growth, 96 h. Potency, µM (top dose mostly 28.7 µM), for inactives: at the highest dose activity change, negative = inhibition, most hits filed as inhibitors. 320,000 compounds, 6.9% hits. AID 504834
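Two-generation exposure (96 h) targets delayed-death phenotype. Reporter parasites carrying integrated firefly luciferase, in red cells at 2% hematocrit and 0.05% parasitemia final, kept at 37 C, 5% CO2; luminescence loss indicates inhibition.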
AMA1-RON2 inh: AMA1-RON2 (P. falciparum) interaction inhibition | AlphaScreen AMA1-biotinylated RON2 peptide binding | Potency, µM (highest dose often 58.2 µM), inactives show top-dose activity change, negative = inhibition, most hits filed as inhibitors | 360,000 compounds, 0.2% hits | AID 720542;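 further: 0% = vehicle wells and -100% = peptide control; nearly all actives have a fitted effect of over 45% in size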
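AMA1 (3D7) with his tag at 25 nM final met compounds first, then biotinylated RON2 peptide at 25 nM; detection used donor plus acceptor beads, 10 µg/mL apiece, read by AlphaScreen after 30 min at room temperature.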
HCV inh: HCV inhibition. Huh7.5.1 HCVcc-Cre infection, luciferase reporter, 44 h. Potency, µM (top dose mostly 41.8 µM), for the others: top-dose activity change, negative = inhibition, hits mostly inhibitors. 340,000 compounds, 3.4% hits. AID 651820
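Infectious HCV cell culture screen: compound-treated cells (1,000/well, pre-plated 4 h) are infected with HCVcc-Cre at roughly 0.5 moi and grown 44 h. Infection is quantified by luciferase signal after 15 min substrate incubation at room temperature.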
Pf growth 48h: inhibits P. falciparum growth in the first generation, 48 h; P. falciparum luciferase growth in erythrocytes, 48 h; Potency, µM (top dose mostly 28.7 µM), for the others: top-dose activity change, negative = inhibition, most hits filed as inhibitors; 310,000 compounds, 5.9% hits; AID 504832
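Parasite viability was followed by luminescence of a genomically integrated firefly luciferase. Cultures held 0.1% parasitemia at 2% hematocrit (final), incubated under 5% CO2 at 37 C.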
Active calls of the source: *; [ ] = dose if it differs, or a comment. The call rests on the fitted dose curve; in most records, active means well fitted curve in the direction sought with a large enough effect; inconclusive means small, poorly fitted or top-dose-only effect, or another doubt; inactive means no such curve, though single readings can be large; an effect the other way counts as inactive or inconclusive. Unless noted, on the % scale 0 is the no-effect control and ±100 the full control effect; potency means the concentration at half of the fitted maximal effect.

What do the screens show for `COc1ccc(/C=C/C(=O)C(C(N)=O)=C2SCCS2)cc1`?
Pf growth 96h: -28.6%; AMA1-RON2 inh: -6.9%; HCV inh: 3.6%; Pf growth 48h: -26.6%

Results for COc1ccc(/C=C2\CN(Cc3ccccc3)C/C(=C\c3ccc(OC)c(O)c3)C2=O)cc1O ?
Pf growth 96h: 3.7µM*; AMA1-RON2 inh: -9.1%; HCV inh: 6.31µM*; Pf growth 48h: 3.29µM*

What do the screens show for `COc1cc2cc3c(N)c(C(=O)Nc4sc(C)c(C)c4C#N)sc3nc2cc1OC`?
Pf growth 96h: 11.7µM*; AMA1-RON2 inh: 2.6%; HCV inh: -5.8%; Pf growth 48h: inconclusive

What do the screens show for `COc1ccc(C[C@H]2CN3C(=NC[C@@H]3Cc3ccc(O)cc3)N2CCNC(=O)c2ccc(C)c(Br)c2)cc1`?
Pf growth 96h: 1.17µM*; AMA1-RON2 inh: -24.6%; HCV inh: -19.2%; Pf growth 48h: 3.7µM*

Results for Cc1cc(N2CCN(C)CC2)nc2ccc(NC(=O)CCC(=O)NCCc3ccc(Cl)cc3)cc12 ?
Pf growth 96h: 10.8%; AMA1-RON2 inh: 6.6%; HCV inh: 5.1%; Pf growth 48h: 11.7µM*

Results for CCCCOc1ccc(/C=C/C2=CC(C)(C)NC(=S)N2)cc1OCC ?
Pf growth 96h: 107.2%; AMA1-RON2 inh: 26.4%; HCV inh: inconclusive; Pf growth 48h: inconclusive

What do the screens show for `Cc1sc2ncnc(Sc3ccccc3C(=O)O)c2c1C`?
Pf growth 96h: -0.8%; AMA1-RON2 inh: 30.2%; HCV inh: -26.6%; Pf growth 48h: -1.6%

Results for COc1ccc(OC)c(NC(=O)CN(c2ccc(C)cc2)S(=O)(=O)c2c(C)noc2C)c1 ?
Pf growth 96h: 1.85µM*; AMA1-RON2 inh: -2.5%; HCV inh: inconclusive; Pf growth 48h: inconclusive

Results for COc1cccc(C(=O)NCCCNC(=O)c2cccc(OC)c2)c1 ?
Pf growth 96h: -15.5%; AMA1-RON2 inh: 2.3%; HCV inh: 10.6%; Pf growth 48h: 7.7%

What do the screens show for `CC1CCCCC1NC(=O)Cn1cc([N+](=O)[O-])ccc1=O` (stereo not given)?
Pf growth 96h: -12.4%; AMA1-RON2 inh: 0.9%; HCV inh: 21.4%; Pf growth 48h: -2.2%

How did O=C(Nc1ccccc1O)c1ccc(NS(=O)(=O)c2cccc3cccnc23)cc1 do in these assays?
Pf growth 96h: inconclusive; AMA1-RON2 inh: 64.8%; HCV inh: -2.8%; Pf growth 48h: 2.33µM*

Results for COc1ccccc1CNc1ncnc2cc(Cl)ccc12 ?
Pf growth 96h: 1.9%; AMA1-RON2 inh: 0.0%; HCV inh: inconclusive; Pf growth 48h: 10.6%

What do the screens show for `Cc1[nH]n(-c2ccccc2)c(=O)c1/C=N/Nc1nncc(-c2ccccc2)n1`?
Pf growth 96h: 0.586µM*; AMA1-RON2 inh: -93.1%; HCV inh: 0.562µM*; Pf growth 48h: 0.415µM*

What do the screens show for `O=C(COC(=O)C1CCCO1)Nc1cccc(C(F)(F)F)c1` (stereo not given)?
Pf growth 96h: 7.38µM*; AMA1-RON2 inh: -1.2%; HCV inh: -5.6%; Pf growth 48h: 1.8%

How did N#Cc1ccccc1CCN1C(=O)c2ccccc2C1=O do in these assays?
Pf growth 96h: 8.0%; AMA1-RON2 inh: 0.9%; HCV inh: 11.6%; Pf growth 48h: -18.1%

What do the screens show for `Cc1ccc(S(=O)(=O)Nc2c(C)n(C)n(-c3ccccc3)c2=O)cc1C(=O)OC(C)C(=O)c1ccccc1` (stereo not given)?
AMA1-RON2 inh: -2.6%; HCV inh: -5.0%

How did CCCc1nc2ccccc2c(=O)n1CCc1ccccc1 do in these assays?
Pf growth 96h: inconclusive; AMA1-RON2 inh: 3.0%; HCV inh: inconclusive; Pf growth 48h: 33.1%

Results for Cc1cccc(N(C(=O)Cn2nnc3ccccc32)C(C(=O)NC(C)(C)C)c2ccsc2)c1 (stereo not given) ?
Pf growth 96h: 3.29µM*; AMA1-RON2 inh: 8.1%; HCV inh: 4.8%; Pf growth 48h: 10.4µM*

Results for Cc1ncc(CO)c2c1Oc1nc(-c3ccccc3)nc(SCC(=O)Nc3cccc(O)c3)c1C2 ?
Pf growth 96h: -3.1%; AMA1-RON2 inh: -1.6%; HCV inh: inconclusive; Pf growth 48h: 9.28µM*

Results for O=C(O)c1cc(-c2ccc(-c3c(-c4ccc5c(c4)OCO5)noc3-c3ccsc3)cc2)nc2ccccc12 ?
Pf growth 96h: inconclusive; AMA1-RON2 inh: 11.1%; HCV inh: inconclusive; Pf growth 48h: 2.4%

How did CCCCn1c(N)c(N(CC(C)C)C(=O)CSCc2ccc(Cl)c(Cl)c2)c(=O)[nH]c1=O do in these assays?
Pf growth 96h: inconclusive; AMA1-RON2 inh: -20.1%; HCV inh: inconclusive; Pf growth 48h: 11.7µM*

Results for COc1ccc(S(=O)(=O)NCC2CCCO2)cc1NC(=O)c1ccc(Cl)cc1 (stereo not given) ?
Pf growth 96h: 0.7%; AMA1-RON2 inh: -6.3%; HCV inh: 18.2%; Pf growth 48h: -6.9%

What do the screens show for `CCCCn1nnnc1C(c1ccccc1)N1CCN(c2ncc(C(F)(F)F)cc2Cl)CC1` (stereo not given)?
AMA1-RON2 inh: -9.6%

Results for O=C(Nc1ncccc1O)c1ccc(S(=O)(=O)Nc2ccccc2)cc1 ?
Pf growth 96h: inconclusive; AMA1-RON2 inh: 89.0%; HCV inh: 24.9%; Pf growth 48h: 0.828µM*

Results for Fc1cnc(N2CCN(c3ccccc3)CC2)nc1N1CCN(c2ccccc2)CC1 ?
Pf growth 96h: 0.5%; AMA1-RON2 inh: -13.9%; HCV inh: inconclusive; Pf growth 48h: 13.1µM*

How did COc1ccc([C@H]2CC(=O)C=C(c3cccc4c3Oc3ccccc3S4)C2)cc1OC do in these assays?
Pf growth 96h: inconclusive; AMA1-RON2 inh: -21.2%; HCV inh: 12.6µM*; Pf growth 48h: inconclusive

What do the screens show for `Cc1coc2c(C)c3oc(=O)c(CCC(=O)NCCN4CCOCC4)c(C)c3cc12`?
Pf growth 96h: inconclusive; AMA1-RON2 inh: -3.5%; HCV inh: inconclusive; Pf growth 48h: inconclusive

How did O=C(CSc1nnc(Cc2cc(=O)[nH]c(=O)[nH]2)n1-c1ccc(F)cc1)NC1CCCC1 do in these assays?
Pf growth 96h: 5.86µM*; AMA1-RON2 inh: 17.5%; HCV inh: -1.5%

How did CC(=O)N1c2ccc(S(=O)(=O)N3CCC(C(=O)N4CCN(c5ccc(Cl)cc5)CC4)CC3)cc2CC1C (stereo not given) do in these assays?
Pf growth 96h: inconclusive; AMA1-RON2 inh: -12.8%; HCV inh: 10µM*; Pf growth 48h: inconclusive

How did CCCNC(=O)OC[C@H]1O[C@H](CCO/N=C(\C)CCN2CCc3nc(-c4ccccc4)c(-c4ccccc4)cc3C2)C=C[C@@H]1Oc1ccc(OC)cc1 do in these assays?
Pf growth 96h: 4.65µM*; HCV inh: -0.1%[8.37 µM]; Pf growth 48h: 5.86µM*

What do the screens show for `CCOC(=O)c1c(/N=C/N(C)C)sc(C=O)c1-c1ccccc1`?
Pf growth 96h: 1.4%; AMA1-RON2 inh: -0.8%; HCV inh: -10.6%; Pf growth 48h: -20.3%

Results for COC(=O)C1=CN(c2cc(C)cc(C)c2)C=C(C(=O)OC)C1c1cccc(F)c1 ?
Pf growth 96h: inconclusive; AMA1-RON2 inh: 9.6%; HCV inh: 14.0%; Pf growth 48h: 11.7µM*

What do the screens show for `Cc1ccccc1N(C(=O)Cc1ccsc1)C(C(=O)NC1CCCCC1)c1ccc(F)cc1` (stereo not given)?
Pf growth 96h: inconclusive; AMA1-RON2 inh: -3.4%; HCV inh: 0.8%; Pf growth 48h: 0.6%

How did Cc1ccc(C)c(OCCn2cc(C(=O)O)c3ccccc32)c1 do in these assays?
Pf growth 96h: 43.3%; AMA1-RON2 inh: -18.4%; HCV inh: -12.5%; Pf growth 48h: 23.5%

Screens deposited in PubChem BioAssay by National Center for Advancing Translational Sciences (NCATS).
